Screening data (PubChem BioAssay)
G9a block: qHTS Assay for Inhibitors of Histone Lysine Methyltransferase G9a; Histone-lysine N-methyltransferase EHMT2 (Homo sapiens), Q96KQ7; Potency, µM (highest dose often 102 µM), for the others: at the highest dose activity, negative = inhibition, hits mostly inhibitors; actives 8.8% (n = 350,000); G9a H3K9 monomethylation, AlphaScreen, 2 h; also: % is scaled to controls: 0 for no effect and ±100 for the full control effect; nearly all actives have a fitted effect of over 75% in size
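Signal arises when biotinylated H3K9 peptide, once monomethylated, bridges streptavidin donor and antibody-captured acceptor beads. Enzyme at 20 nM was preincubated 15 min with test compounds; peptide 500 nM and SAM 20 uM then reacted for 2 h.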
BAZ2B inh: qHTS Assay for Inhibitors of BAZ2B; Bromodomain adjacent to zinc finger domain protein 2B (Homo sapiens), Q9UIF8; AlphaScreen BAZ2B-H3K14Ac peptide displacement; AID 504333, 2011; actives 4.4% (n = 360,000); Potency, µM (series often up to 114 µM), inactives show at the top dose activity change, negative = inhibition, most hits filed as inhibitors; also: % is scaled to controls: 0 for no effect and ±100 for the full control effect; nearly all actives have a fitted effect of over 60% in size
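AlphaScreen displacement of biotin-H3(5-23)K14Ac peptide (50 nM final) from BAZ2B (50 nM final) in PBS pH 7.4, 0.01% Tween-20; complex preformed 30 min RT, then compounds (top 110 uM) 30 min RT, beads 20 min dark.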
L3MBTL1 block: qHTS Assay for the Inhibitors of L3MBTL1; Lethal(3)malignant brain tumor-like protein 1 (Homo sapiens), Q9Y468; AlphaScreen L3MBTL1–H3K9me1 peptide binding; Potency, µM (top dose mostly 57.1 µM), without a hit: top-dose activity, negative = inhibition, most hits filed as inhibitors; actives 0.66% (n = 230,000); AID 485360, 2010; also: % is scaled to controls: 0 for no effect and ±100 for the full control effect; nearly all actives have a fitted effect of over 60% in size
Target sequence (Q9Y468 whole entry, looked up): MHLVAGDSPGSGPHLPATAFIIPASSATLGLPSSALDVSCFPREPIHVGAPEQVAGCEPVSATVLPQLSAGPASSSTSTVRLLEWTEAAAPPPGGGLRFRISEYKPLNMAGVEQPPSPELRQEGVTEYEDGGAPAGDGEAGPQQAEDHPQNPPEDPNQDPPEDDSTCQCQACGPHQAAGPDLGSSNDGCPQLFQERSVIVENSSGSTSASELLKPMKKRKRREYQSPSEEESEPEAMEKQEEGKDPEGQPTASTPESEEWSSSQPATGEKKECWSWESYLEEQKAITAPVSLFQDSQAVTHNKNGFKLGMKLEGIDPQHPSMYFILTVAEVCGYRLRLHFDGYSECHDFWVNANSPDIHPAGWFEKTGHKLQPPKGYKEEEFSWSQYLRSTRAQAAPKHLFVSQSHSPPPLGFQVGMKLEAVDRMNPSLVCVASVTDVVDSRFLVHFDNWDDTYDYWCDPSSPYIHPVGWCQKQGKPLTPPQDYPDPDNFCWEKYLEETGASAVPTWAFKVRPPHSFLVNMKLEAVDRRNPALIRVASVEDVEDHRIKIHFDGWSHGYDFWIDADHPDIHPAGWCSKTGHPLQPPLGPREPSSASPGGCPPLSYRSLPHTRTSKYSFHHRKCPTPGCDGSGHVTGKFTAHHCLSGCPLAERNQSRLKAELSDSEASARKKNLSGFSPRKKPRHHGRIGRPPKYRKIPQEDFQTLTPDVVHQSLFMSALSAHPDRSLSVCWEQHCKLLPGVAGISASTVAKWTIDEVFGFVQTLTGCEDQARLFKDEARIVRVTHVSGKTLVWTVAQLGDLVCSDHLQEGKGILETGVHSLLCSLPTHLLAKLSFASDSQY
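L3MBTL1 50 nM + b-AHA-H3(1-15)K9me1 75 nM, 30 min RT; compound added, 30 min RT; streptavidin donor/Ni-chelate acceptor beads 10 ug/mL each final, 30 min RT dark; AlphaScreen read.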
HP1b binding inh: HTS for Inhibitors of HP1-beta Chromodomain Interactions with Methylated Histone Tails; AlphaScreen HP1-beta / biotin-H3K9me3 peptide binding; Potency, µM (titrated, usually from 114 µM), without a hit: at the top dose activity change, negative = inhibition, hits mostly inhibitors; actives 0.56% (n = 390,000); AID 540317, 2011; also: nearly all actives have a fitted effect of over 70% in size
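AlphaScreen: HP1-beta (50 nM) preformed 30 min with biotin-H3(1-18)K9me3 peptide (50 nM) in PBS pH 7.4, 0.01% Tween-20. Compound added for 30 min at RT, then streptavidin donor/nickel chelate acceptor beads (10 ug/mL) for 30 min.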
JMJD2A Tudor inh: qHTS Assay for Inhibitors of JMJD2A-Tudor Domain; Potency, µM (series often up to 114 µM), for inactives: at the top dose activity change, negative = inhibition, usual class: inhibitors; actives 4.4% (n = 390,000); AlphaScreen JMJD2A-Tudor / H3K4me3 peptide binding; also: % is scaled to controls: 0 for no effect and ±100 for the full control effect; nearly all actives have a fitted effect of over 50% in size
Active calls of the source: *; ? = inconclusive; . = no result shown; ! = not confirmed by another sample; [ ] = another dose, or the depositor's remark. A selection: hits, their analogues and other compounds. The true share with any hit is near 11%. Calls follow the shape of the dose curve; as a rule, active = well fitted inhibition curve with a large enough effect; inconclusive = small, poorly fitted or top-dose-only effect; inactive = no such curve, though single readings can be large or run the other way. Potency is read from the fitted curve at half-maximal effect.

SMILES	G9a block	BAZ2B inh	L3MBTL1 block	HP1b binding inh	JMJD2A Tudor inh
COc1ccc(C(=O)NC(=S)Nc2nnn(C)n2)cc1	3.55µM*	50.1µM*	4.0%	-36.9%	31.6µM*
Cc1nc(S(=O)(=O)N2CCN(C3c4ccccc4-c4ccccc43)CC2)cn1C	.	?	-8.5%	20.1%	-25.2%
O=C(COC(=O)/C=C/c1cccc(F)c1)Nc1ncccn1	70.8µM*	56.2µM*	.	-5.4%	?
COc1ccc(C2=NC3(CCCCCC3)N(CC(=O)Nc3ccc(C)c(C)c3)C2=O)cc1	2.8%[59 µM]	-21.9%	.	38.0%	-9.4%
COc1ccccc1N1CCN(C(=S)NC(=O)/C=C/c2ccccc2)CC1	4.7%[59 µM]	-4.0%	-4.4%	28.1%	-6.1%
O=C(N=Nc1c(O)n(Cc2ccccc2)c2ccccc12)c1ccc(O)cc1	14.6%[59 µM]	-4.7%	-6.4%	14.9%	-18.6%
Cc1ccc(C2=NN(CC(=O)NCCc3ccccc3)C(=O)CC2)cc1	-9.7%[59 µM]	-10.1%	.	-9.4%	-20.8%
CC(=O)c1ccc2c(c1)N(CCCN1CCC(CCO)CC1)c1ccccc1S2	-9.6%[59 µM]	3.5%	-2.5%	-3.9%	-35.3%
Cc1ccn2c(Nc3ccccc3)c(-c3ccccn3)nc2c1	42.4%[59 µM]	20µM*	.	27.4%	50.1µM*
COc1cccc(Nc2nc(NCC3CCCO3)c3ccccc3n2)c1 (stereo unspecified)	44.7µM*	-31.2%	.	-6.1%	-35.4%
CC(C)Nc1nnc(SCC(=O)c2c(N)n(Cc3ccccc3)c(=O)n(C)c2=O)s1	-17.3%	0.8%[57.1 µM]	7.3%	31.6%	7.2%
CCn1c(CCn2ccnc2C)n[nH]c1=S	?	2.8%	4.2%	23.4%	22.4µM*
O=[N+]([O-])c1ccccc1/C=N/Nc1nccnc1Cl	87.8%[59 µM]	?	-1.3%	-5.0%	?
CCCn1c(SCC(=O)N2CCCCC2)nnc1C(C)C	.	-2.1%	7.9%	?	25.1µM*
CCc1n(CC(O)COCC2CC=CCC2)c2ccccc2[n+]1C (stereo unspecified)	50.1µM*	-22.1%	-1.7%	-15.5%	?
COc1ccc(NC(c2ccccc2)c2ccncc2)cc1 (stereo unspecified)	7.08µM*	70.8µM*	.	7.5%	44.7µM*
CCc1ccc(N=c2c([N+](=O)[O-])nn(-c3ccc4c(c3)OCCO4)n2O)cc1	17.8µM*	25.1µM*	.	?	31.6µM*
COc1cc(C2NC(=O)NC(O)(C(F)(F)F)C2C(=O)c2ccc(Cl)cc2)ccc1O (stereo unspecified)	79.4µM*	-27.3%	3.2%	49.7%	-17.6%[57.1 µM]
CC1Cc2cc(/C(O)=C3/C(=O)C(=O)N(Cc4ccncc4)C3c3ccc(N(C)C)cc3)ccc2O1 (stereo unspecified)	22.4µM*	?	.	11.6%	?
Cn1c(O)c(C2=c3ccccc3=NC2=O)[nH]c1=S	-21.8%[59 µM]	?	-12.5%	12.7%	-24.5%
COc1cc([N+](=O)[O-])ccc1NC(=O)N1CCC2(CC1)Nc1ccccc1-n1cccc12	?	?	.	-17.5%[57 µM]	?
CCOC(=O)c1sc2nc(N3CCCC3)c3c(c2c1N)CC(C)(C)OC3	?	36.1%	21.7%	41.9%	-15.3%[57.1 µM]
Cc1ccc(N(Cc2cc(=O)[nH]c3ccccc23)C(=O)CCl)c(C)c1	50.1µM*	-26.1%	.	2.9%[57 µM]	-35.1%
CCn1c(C)c(CS(=O)(=O)c2ccccc2)[nH]c1=O	1µM*	-8.6%	.	10µM*	22.4µM*
CN(C)CCOCCOc1ccccc1-c1ccccc1	-33.8%[0.501 µM]	20µM*	-4.5%	?	2.82µM*
SMILES	G9a block	BAZ2B inh	L3MBTL1 block	HP1b binding inh	JMJD2A Tudor inh
COc1ccccc1N1CCN(S(=O)(=O)c2c[nH]c(=O)[nH]c2=O)CC1	20µM*	9.3%	-9.0%	39.5%	0.0%
CC(C)(C)c1cc(C(=O)N/N=C/c2ccc(-c3ccccc3[N+](=O)[O-])o2)n[nH]1	39.8µM*	?	.	-23.2%	?
CCOC(=O)C1=CN(CC)S(=O)(=O)NC1CC (stereo unspecified)	.	.	-26.3%	19.9%	-5.5%
COc1cccc(N2CCN(CC(=O)NC(=O)NCc3ccco3)CC2)c1	-42.7%	-38.8%	.	21.9%	-25.0%
COC(=O)C(C)Oc1ccc(Oc2nc(Cl)ccc2Cl)cc1 (stereo unspecified)	201.3%	137.6%	33.2%	115.6%	113.4%
CCOc1ccccc1NC(=O)CN1C(=O)CC(c2ccco2)Sc2ccccc21 (stereo unspecified)	-30.1%[59 µM]	?	.	-14.4%	?
Cc1c(NC(=O)C(=O)/C=C(\O)c2ccc(Br)cc2)c(=O)n(-c2ccccc2)n1C	?	?	-9.1%	-17.5%	25.1µM*
COc1cc(-c2nnc(Sc3ccc(C(F)(F)F)cc3[N+](=O)[O-])o2)cc(OC)c1OC	?	-37.5%	.	-28.7%	?
CC1CCN(C(=O)c2[nH]cnc2C(=O)NCC(=O)OCc2ccccc2)CC1	?	-35.4%	-12.5%	3.6%	-25.2%
Cc1cnn(CCC(=O)NNC(=S)Nc2cccc(Cl)c2)c1	50.1µM*	7.5%	-2.8%	42.2%	-20.1%
COc1cc(CN(CCc2c(C)[nH]c3ccc(C)cc23)C(=S)NC(C)(C)C)cc(OC)c1OC	?	?	-0.1%	?	50.1µM*
Cc1nn(CC(=O)Nc2ccccc2C(F)(F)F)c(=O)c2cccn12	3.16µM*!	22.4µM*!	.	?	8.91µM*!
O=C(NCCc1ccccc1)C1CCC(=O)N(Cc2ccc(Cl)cc2)C1 (stereo unspecified)	48.8%	-4.6%	.	32.0%	-4.4%
CC(=O)c1nnn(-c2nc(C#N)nc(N3CCOCC3)n2)c1C	.	.	.	20.9%[57 µM]	-10.0%[57.1 µM]
O=[N+]([O-])c1ccc(S(=O)(=O)c2ccccc2)nc1	39.8µM*	13.0%	.	24.1%	-19.0%
CCOc1ccc(S(=O)(=O)N2CCN(C(=O)c3cc([N+](=O)[O-])ccc3N3CCOCC3)CC2)cc1	3.16µM*	2.8%	0.7%	13.1%	-15.8%
